Laboratory results published in PubChem BioAssay AID1813 (Broad Institute, 2009).
Several values for one entry are separate records, joined by “and”; a condition that tells them apart may be missing. Identical values can stand only once. About 2,500 (0.83%) of roughly 300,000 compounds were called active. No stated cut-off is given here; in the data, active means inhibition above about 60%; inconclusive means no clear call, values can overlap the other calls; inactive means below that. What follows is part of a selection rich in actives, with near analogues and random picks from the rest.

Experiment: MLPCN primary screen, SNCA 5' untranslated region (AID 1813);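 further: H4 neuroglioblastoma cells stably carrying SNCA 5'UTR luciferase fusion; 0% = DMSO wells and 100% = positive control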
Conditions: alpha-synuclein 5'UTR reporter, inhibitor activity; active compounds read high; tested at 7.5 µM

inhibition, active:
OCCCNc1nccc(-c2cc(Nc3cccc(Cl)c3)ncn2)n1 73.3%
CC[C@]1(O)C[C@@H]2CN(CCc3c([nH]c4ccccc34)[C@@](C(=O)OC)(c3cc4c(cc3OC)N(C)[C@H]3[C@@](O)(C(=O)OC)[C@H](OC(C)=O)[C@]5(CC)C=CCN6CC[C@]43[C@@H]65)C2)C1 77.2%
CN1c2ccc(C=O)c3c(C=O)ccc(c23)N(C)C1(C)C 67%
CC12CCC(C(=O)N(NC(=O)c3ccccc3O)C1=O)C2(C)C (stereo not drawn) 67.6%
COc1ccccc1N1CCN(C(=O)c2cc(=O)c3cc(C)cc(C)c3o2)CC1 78.3%
O=C(CN1C(=O)c2ccccc2S1(=O)=O)N1CCc2ccccc21 93.5%
COC(=O)Cc1csc(/N=C/c2c(O)n(-c3cccc(C(F)(F)F)c3)c(=O)c3ccccc23)n1 81.8%
Cc1ccsc1C(=O)OCC(=O)c1cc(C)n(CC2CCCO2)c1C (stereo not drawn) 79.6%
COc1ccc2c(c1)CCc1cn3ncc(C#N)c3nc1-2 68.1%

inhibition, inactive:
COc1ccc(CN(C)C(C)C(=O)NC2CCCc3ccccc32)cc1 (stereo not drawn) 8.59%
COc1cc(NC(=O)C2=C(C)OCCS2)c(Cl)cc1C(=O)NCCN1CCN(C)CC1 -14%
Cc1nn(C)c(C)c1CN(C(=O)CCc1nnc(Cc2c[nH]c3ccccc23)o1)C(C)C 13.9%
COc1ccc2c(c1)cc1n2CCN=C1NN -27.8%
COCCN1C(=O)C(=O)/C(=C(/O)c2ccc(S(=O)(=O)N3CCOCC3)cc2)C1c1ccc(OC)c(OC)c1 (stereo not drawn) 0.0342%
CC(=O)c1ccc(S(=O)(=O)N2CCC3(CC2)OCCO3)cc1 -7.06%
CSc1cc(C)n(-c2ccccc2C)c(=S)c1C(C)=O -18%
O=C(C1CCCO1)N1CCC(c2nc3ccccc3[nH]2)CC1 (stereo not drawn) -15.4%
Cc1ccc(C)c(S(=O)(=O)Nc2cc(C)on2)c1 -13.8%
CCOC(=O)c1cnc(-n2nc(C)cc2C)nc1Nc1cccc(C(C)=O)c1 17.6%
CC1CCCN(S(=O)(=O)c2ccc(C(=O)Nc3nnc(-c4ccncc4)o3)cc2)C1 (stereo not drawn) -13.6%
COc1ccc(Cl)cc1-n1c(=S)sc2c(=O)n(-c3ccc(F)cc3)c(SCC(=O)O)nc21 14.1%
COc1ccc(/C=C2\SC(=S)N(CCC(=O)Nc3cccc(C(=O)O)c3)C2=O)cc1OC 6.81%
COc1ccc(Nc2ccc([N+](=O)[O-])cn2)cn1 8.18%
COc1ccc(CCNC(=O)c2c(C)nn(-c3ccccc3)c2Cl)cc1 14.8%
CCN(CC)CCN(C(=O)c1ccc(S(=O)(=O)N2CCOCC2)cc1)c1nc2cc3c(cc2s1)OCCO3 -15.5%
CCOc1ccc2nc(N(CCN(C)C)C(=O)c3ccc4ccccc4c3)sc2c1 -8.13%
CNC[C@H](CC1CCCCC1)NC[C@H](NCCC1CCCC1)[C@H](C)O -34.1%
CCCCn1c(=O)c(C(C)=O)c(O)c2ccccc21 -6.66%
COc1ccc(NC(=O)CN(C)C(=O)Cc2coc3cc(C)c(C)cc23)cc1 6.29%
C[C@H](NC(=O)c1nc[nH]c1C(=O)NCC(=O)OC(C)(C)C)c1ccccc1 24.4%
COc1ccc(/C=C/C(=O)Nc2cccnc2)cc1OC -72.4%
NC(=O)COC(=O)c1ccc2c(c1)C(=O)N(Cc1ccco1)C2=O -5.55%
CCOc1ccccc1NC(=O)Cc1cccs1 19.4%
S=c1[nH]c(-c2cccs2)cn1-c1ccccc1 -60.3%
C=CCNC(=O)/C=C/c1ccc(C(C)C)cc1 -129%
CN(NC(=O)c1ccccc1F)c1nc(C(F)(F)F)nc2ccccc12 39.8%
NS(=O)(=O)c1ccc(NC2=CC(c3ccc(F)cc3)N(c3ccc(S(N)(=O)=O)cc3)C2=O)cc1 (stereo not drawn) 15.1%
CCOC(=O)c1nnn2c3ccccc3c(=O)n(C)c12 -5.14%
CCCCN(C(=O)c1ccc(C)o1)c1c(N)n(CCCC)c(=O)[nH]c1=O 11.8%
CCCCCN(C(=O)NC(=O)Nc1ccccc1C)S(C)(=O)=O -36.2%
CCC(C(=O)OC)n1cnc2c(oc3ccccc32)c1=O (stereo not drawn) 16.1%
Cc1oc2c(F)c(F)c(F)c(F)c2c1S(=O)(=O)Nc1cccc(C(F)(F)F)c1 17.3%
O=C(Cn1c[n+](CC(=O)c2ccc([N+](=O)[O-])cc2)cn1)c1ccc([N+](=O)[O-])cc1 1.61% and -7.59%
Cc1ccc(Cl)cc1NC(=O)c1ccccn1 -44%
CNC(=O)c1csc(Cc2c(Cl)sc3ccc(Cl)cc23)n1 -10.2%
O=C(N/N=C/c1ccoc1)c1ccc(Cl)cc1Cl -0.701%
COc1ccc(S(=O)(=O)NCC(c2ccc(C)cc2)N2CCN(C)CC2)cc1OC (stereo not drawn) -8.67%
Nc1nc(Nc2ccccc2F)nc(NC2CCCCC2)c1[N+](=O)[O-] 30.2%
